GLP-1R inv ag: GLP-1 receptor (human) inverse agonism. HEK293 GLP-1R CRE-luciferase, luminescence, 24 h; GLP-1R form is constitutively active. Potency, µM (top dose mostly 38.3 µM), most hits filed as inhibitors. 410,000 compounds, 1.6% hits; further: nearly all actives have a fitted effect of over 55% in size
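Inverse agonists were sought by their lowering of basal cAMP reporter luciferase output in HEK293 cells stably carrying constitutively active human GLP-1R, after 24 h compound treatment.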
TRPML1 ag: agonists of human TRPML1 channel | 410,000 compounds, 0.12% hits | TRPML1-expressing cells, Ca2+ dye fluorescence, FDSS | activation, % (no concentration beside the values); in the data active means activation above about 50%; inconclusive means mostly about 30% to 49%
Target sequence (Q9GZU1 whole entry, looked up): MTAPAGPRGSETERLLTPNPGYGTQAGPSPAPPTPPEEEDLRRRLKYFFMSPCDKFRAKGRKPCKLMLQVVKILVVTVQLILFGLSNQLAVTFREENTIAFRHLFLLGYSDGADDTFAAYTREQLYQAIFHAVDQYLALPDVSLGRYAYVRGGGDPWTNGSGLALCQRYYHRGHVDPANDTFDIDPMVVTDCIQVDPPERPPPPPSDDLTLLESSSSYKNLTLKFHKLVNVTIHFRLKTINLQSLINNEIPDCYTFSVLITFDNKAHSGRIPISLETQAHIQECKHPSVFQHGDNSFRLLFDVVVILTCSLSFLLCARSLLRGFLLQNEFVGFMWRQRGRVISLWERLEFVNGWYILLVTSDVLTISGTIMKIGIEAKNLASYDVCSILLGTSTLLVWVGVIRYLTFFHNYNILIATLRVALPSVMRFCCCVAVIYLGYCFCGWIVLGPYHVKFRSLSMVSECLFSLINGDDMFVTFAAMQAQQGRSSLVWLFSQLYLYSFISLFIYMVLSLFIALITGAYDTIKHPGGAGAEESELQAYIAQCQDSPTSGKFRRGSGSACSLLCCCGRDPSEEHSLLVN
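Tet-induced TRPML1-DL cells, 1,500 per well, cultured overnight, were loaded with a no-wash Ca2+ dye for 45–90 min. Calcium fluorescence was recorded on the FDSS for 110 s after compound addition, before the EC80 agonist (4 uM 54-4) was added.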
GLP1R cytotox: cytotoxic in the GLP-1 receptor inverse agonist counter-screen; HEK293 cAMP-luciferase reporter cells, luminescence, 24 h; Potency, µM (highest dose often 38.3 µM), usual class: inhibitors; 410,000 compounds, 0.13% hits;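 further: loss of luciferase light is scored as toxicity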
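Step one: seed cells (200 cells/uL, DMEM with 10% Nu serum, 1% pen-strep). Step two: 12-hour incubation at 37 deg C. Step three: pin 23 nL compound, incubate 24 hr. Step four: add luciferase reagent, read luminescence 12 min later.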
TRPML1 blocker: blocks the human TRPML1 channel. TRPML1-inducible cells, Ca2+ dye fluorescence, FDSS; stronger effect = lower value; inhibition of EC80 agonist-evoked calcium signal. activity change, negative = inhibition, % (test concentration not listed). 390,000 compounds, 0.02% hits. AID 624415; in the data active means activity change below about -50%; inconclusive means between about -30% and that limit;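 further: stimulus is agonist 54-4 at its EC80 concentration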
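TRPML1-DL cells, Tet-induced overnight (~16 h, 37 °C) at 1,500 cells/well, were loaded with Ca8 no-wash dye plus quencher for 45-90 min at room temperature. Compounds were pinned during FDSS kinetic reading; agonist 54-4 at EC80 (4 uM final) then added.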
GLP1R ag: agonists of human GLP-1 receptor | P43220 | HEK293 GLP-1R CRE-luciferase, luminescence, 4-6 h; cells express a hypersensitive GLP-1R form | Potency, µM (doses to about 45.6 µM), most hits filed as activators | 380,000 compounds, 0.007% hits
Numbers stand for hits. Shown are actives, neighbours in structure and some others; about 1.8% of the full set was active somewhere. Unless noted, the call rests on the fitted dose curve; in most records, active means well fitted curve in the direction sought with a large enough effect; inconclusive means small, poorly fitted or top-dose-only effect, or another doubt; inactive means no such curve, though single readings can be large; an effect the other way counts as inactive or inconclusive.

How did CCOc1ccc(N(C)S(=O)(=O)c2ccc(C)c(C(=O)N3CCN(Cc4ccc5c(c4)OCO5)CC3)c2)cc1 do in these assays?
GLP-1R inv ag: 11.2µM; TRPML1 ag: inactive; GLP1R cytotox: inactive; TRPML1 blocker: inactive; GLP1R ag: inactive

Results for CCCCCCC(=O)NC(Nc1ccc(S(N)(=O)=O)cc1)C(Cl)(Cl)Cl (configuration not stated) ?
GLP-1R inv ag: 8.9µM; TRPML1 ag: inactive; GLP1R cytotox: inactive; TRPML1 blocker: inactive; GLP1R ag: inactive

How did O=C(CSc1nc(=O)[nH]c2c1CCCC2)Nc1ccccc1C(F)(F)F do in these assays?
GLP-1R inv ag: inactive; TRPML1 ag: inactive; GLP1R cytotox: inactive; TRPML1 blocker: inactive

Results for CCN1CCOC(=O)C1CC(=O)Nc1cc(Cl)ccc1OC (configuration not stated) ?
GLP-1R inv ag: inactive; TRPML1 ag: inactive; GLP1R cytotox: inactive; TRPML1 blocker: inactive; GLP1R ag: inactive

How did Cc1cc(Nc2cccc(Cl)c2)nc2ccc(NC(=O)Cc3cccc(C(F)(F)F)c3)cc12 do in these assays?
GLP-1R inv ag: 3.98µM; TRPML1 ag: inactive; GLP1R cytotox: inconclusive; TRPML1 blocker: inactive; GLP1R ag: inactive

How did Cc1ccc(N(C)C(CNS(=O)(=O)c2ccccc2)c2ccccc2)cc1 (configuration not stated) do in these assays?
GLP-1R inv ag: 10µM; TRPML1 ag: inactive; GLP1R cytotox: inactive; TRPML1 blocker: inactive

Results for Cc1cc(OCC(=O)N(C)Cc2ccccc2)ccc1Br ?
GLP-1R inv ag: 10µM; GLP1R cytotox: inactive; GLP1R ag: inactive

Results for Cc1onc(-c2ccccc2Cl)c1C(=O)OCC(=O)N1CCCc2ccccc21 ?
GLP-1R inv ag: 10µM; TRPML1 ag: inactive; GLP1R cytotox: inactive; TRPML1 blocker: inactive; GLP1R ag: inactive

How did O=C(NCc1ccccc1)C(c1ccccc1)N(Cc1ccc2c(c1)OCO2)C(=O)Cc1cccs1 (configuration not stated) do in these assays?
GLP-1R inv ag: 7.9µM; TRPML1 ag: inactive; GLP1R cytotox: inactive; TRPML1 blocker: inactive; GLP1R ag: inactive

How did Cc1ccnc(NC(=O)/C=C/c2ccccc2Cl)c1 do in these assays?
GLP-1R inv ag: 10µM; TRPML1 ag: inactive; GLP1R cytotox: inactive; TRPML1 blocker: inactive; GLP1R ag: inactive

How did CC12CCC=CC1C(c1ccoc1)N(Cc1ccccc1)C2=O (configuration not stated) do in these assays?
TRPML1 ag: inactive; TRPML1 blocker: inactive

Results for COc1cc(SC)ccc1C(=O)Nc1ccc(OCC(=O)N2CCOCC2)cc1 ?
GLP-1R inv ag: inactive; TRPML1 ag: inactive; GLP1R cytotox: inactive; TRPML1 blocker: inactive; GLP1R ag: inactive

What do the screens show for `CN(C)CCOCCOc1ccc(Cl)cc1C(C)(C)C`?
GLP-1R inv ag: 5.6µM; TRPML1 ag: inactive; GLP1R cytotox: inconclusive; TRPML1 blocker: inactive; GLP1R ag: inactive

What do the screens show for `COc1ccccc1C(=O)Nc1ccnn1C1CCN(Cc2cn(C)c3ccccc23)CC1`?
GLP-1R inv ag: 11µM; TRPML1 ag: inactive; GLP1R cytotox: inactive; TRPML1 blocker: inactive; GLP1R ag: inactive

How did CCOn1c(=O)c(=O)n(OCc2ccccc2)c2ccccc21 do in these assays?
GLP-1R inv ag: inactive; TRPML1 ag: inactive; GLP1R cytotox: inactive; TRPML1 blocker: inactive; GLP1R ag: inactive

Results for CSc1ccc2c(c1)C(N1CCN(C)CC1)Cc1ccc(F)cc1S2 (configuration not stated) ?
GLP-1R inv ag: inconclusive; TRPML1 ag: inactive; GLP1R cytotox: inconclusive; TRPML1 blocker: inactive; GLP1R ag: inactive

What do the screens show for `Cc1ccc(C(CNS(=O)(=O)c2ccc(F)cc2)N2CCN(C)CC2)cc1` (configuration not stated)?
GLP-1R inv ag: inconclusive; TRPML1 ag: inactive; GLP1R cytotox: inactive; TRPML1 blocker: inactive; GLP1R ag: inactive

What do the screens show for `COc1ccc(NC(=O)C(=O)NCC2CCCN2S(=O)(=O)c2cc(C)ccc2C)cc1` (configuration not stated)?
GLP-1R inv ag: 3.98µM; TRPML1 ag: inactive; GLP1R cytotox: inconclusive; TRPML1 blocker: inactive; GLP1R ag: inactive

How did CCC1(c2ccccc2)NC(=O)N(CC(=O)Nc2ccc3c(c2)CCC3)C1=O (configuration not stated) do in these assays?
GLP-1R inv ag: inconclusive; TRPML1 ag: inactive; GLP1R cytotox: inactive; TRPML1 blocker: inactive; GLP1R ag: inactive

High-throughput results as filed in PubChem.
